# Source: PubChem (National Center for Advancing Translational Sciences (NCATS))
# Pf growth 48h – inhibits P. falciparum growth in the first generation, 48 h. P. falciparum luciferase growth in erythrocytes, 48 h. Potency, µM (series often up to 28.7 µM), for the others: at the top dose activity change, negative = inhibition, hits mostly inhibitors. actives 5.9% (n = 310,000). AID 504832; note: potency is the fitted concentration of half-maximal effect; % is set by controls: 0 for no effect and ±100 for the full control effect
#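 Parasite viability was followed by luminescence of a genomically integrated firefly luciferase. Cultures held 0.1% parasitemia at 2% hematocrit (final), incubated under 5% CO2 at 37 C.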
# Marburg entry inh – inhibitors of Marburg virus binding or cell entry; Marburg virus pseudotyped entry inhibition, cell reporter; Potency, µM (highest dose often 37.8 µM), inactives show at the top dose activity change, negative = inhibition, usual class: inhibitors; actives 1.8% (n = 300,000); AID 540276; calls by dose curve; tested in HEK293 cells; note: potency is the fitted concentration of half-maximal effect; % is set by controls: 0 for no effect and ±100 for the full control effect
# Pf growth 96h – P. falciparum growth inhibition at 96 hours. Potency, µM (doses to about 28.7 µM), without a hit: top-dose activity change, negative = inhibition, hits mostly inhibitors. actives 6.9% (n = 320,000). P. falciparum luciferase reporter growth, 96 h; note: potency is the fitted concentration of half-maximal effect; % is set by controls: 0 for no effect and ±100 for the full control effect
#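 Erythrocytes infected with luciferase-expressing P. falciparum were dispensed at 2% hematocrit and 0.05% parasitemia (final), then incubated with compounds 96 hours at 37 C in 5% CO2. Luminescence after detection reagent addition reported growth.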
# Shiga toxin inh – Shiga toxin inhibition; Vero cells, Shiga toxin protein synthesis inhibition reporter; inhibition, % at 38.7 µM; actives 9.2% (n = 290,000); in the data active = inhibition mostly above about 28%, no sharp cut-off; inactive = mostly below about 43%; note: 0% is about no effect
# Cycloheximide cs – counter-screen for Shiga toxin inhibitors: cycloheximide protein synthesis inhibition. AID 2314. actives 12% (n = 300,000). max response, %. cell reporter, cycloheximide protein synthesis inhibition counterscreen; in the data active = max response mostly above about 13%, no sharp cut-off; inactive = mostly below about 14%; note: read at 38.3 µM for the half of the compounds with a filed dose; 0% is about no effect
# LASV entry inh – blocks Lassa virus binding to or entry into cells. Lassa virus pseudotype entry inhibition, cell reporter. Potency, µM (doses to about 37.9 µM), inactives show at the highest dose activity change, negative = inhibition, most hits filed as inhibitors. actives 1.2% (n = 300,000). AID 540256; calls by dose curve; tested in HEK293 cells; note: potency is the fitted concentration of half-maximal effect; % is set by controls: 0 for no effect and ±100 for the full control effect; nearly all actives have a fitted effect of over 50% in size
# * = called active by the depositor; ? = inconclusive; · = no result given; [ ] = remark or other dose. Rows were chosen to be rich in hits. Some 19% of all compounds tested hit in one or more screens of this group. Unless noted, calls come from the whole dose curve; as a rule, active = well fitted inhibition curve with a large enough effect; inconclusive = small, poorly fitted or top-dose-only effect, or another doubt; inactive = no such curve, though single readings can be large or run the other way.
SMILES,Pf growth 48h,Marburg entry inh,Pf growth 96h,Shiga toxin inh,Cycloheximide cs,LASV entry inh
COc1cccc(-c2noc(-c3ccc(Cl)nc3)n2)c1,0%,?,108%,83*,30*,?
Cc1ccc(-c2[nH]c3cc(C(=O)NCCCn4ccnc4)ccc3c(=O)c2O)cc1,13µM*,·,?,-4,-3,·
CC(C)CN1CCC(=O)N(CCC#N)CC1,30%,·,4%,9,-3,·
CCOC(=O)C1CCN(C(=O)c2cc3c(=O)n4cccc(C)c4nc3s2)CC1,7%,4%[46.1 µM],29%,-6,-1,4%[46.1 µM]
Nc1nnnn1CC(=O)N/N=C/c1cccs1,4%,·,26%,25,17*,·
CNC(=O)/C(C#N)=C/c1c(N(Cc2ccccc2)Cc2ccccc2)nc2ccccn2c1=O,?,16µM*,?,-13,-8,11µM*
CCOc1ccc(C(=O)C2CCN(C(=O)c3ccccc3C(=O)O)CC2)cc1,12%,3%,·,-2,-2,-5%
CN(C)S(=O)(=O)c1ccc(C(=O)OCCc2ccccc2)cc1,32%,30%[46.1 µM],-20%,33,39*,-3%
Cc1ccc(C)c(N2CCN(C(=O)c3ccc4nsnc4c3)CC2)c1,?,?,-19%,-5,-4,?
Cc1c(C(=O)N2C[C@@H](C)O[C@@H](C)C2)oc2c(F)cccc12,?,·,-5%,70*,40*,·
CCC(CC)NC(=O)c1cccc([N+](=O)[O-])c1C,8%,-8%,1.3µM*,-9,1,-28%
O=C(Cc1ccc(Cl)c(Cl)c1)N/N=C/c1cccnc1,29%,-22%[46.1 µM],-28%,-5,6,-1%[46.1 µM]
O=C(CCS(=O)(=O)c1ccccc1)N1CCN(c2ccc(F)cc2)CC1,74%,?,?,71*,52*,2%[46.1 µM]
COC(=O)c1ccc(C2c3c(-c4ccccc4O)n[nH]c3C(=O)N2Cc2ccncc2)cc1 (centres undefined),·,2%[46.1 µM],·,·,·,?
Cc1ccc(C)c(OCC(O)CN2CCCCC2C)c1 (centres undefined),?,?,10µM*,-11,-3,-19%
O=C1NC(=O)/C(=C/c2ccccc2Cl)N1,·,-22%[46.1 µM],?,-9,-1,22%[46.1 µM]
O=C(Cc1ccc(Br)cc1)N1CCc2ccccc2C1,51%,·,-5%,·,39*,·
CCc1ccc(-n2c(=O)c3ccccc3n3c(=S)[nH]nc23)cc1,·,·,23%,-2,-3,·
CCc1ccc(-n2nnnc2SCC(=O)Nc2ccc(NC(C)=O)cc2)cc1,0%,·,-20%,4,3,·
NC(=O)N/N=C/c1ccc(OCc2cccc(Cl)c2)cc1,26%,-8%[46.1 µM],3%,41,-1,-13%
CCCCCCCCC(=O)NNC(=O)c1c(O)c2ccccc2n(CC)c1=O,30%,?,-29%,17,-2,?
O=C(NC(=S)Nc1ccc(CN2CCCCC2)cc1)c1ccco1,-3%,-3%[46.1 µM],-16%,32,11,29%[46.1 µM]
CC1Cc2ccccc2N1C(=O)CSc1nnc2c(n1)[nH]c1ccc(F)cc12 (centres undefined),1.5µM*,-11%[46.1 µM],-90%,0,5,7%
c1ccc2nc3c(nc2c1)c1ccccc1n3CCN1CCOCC1,?,-15%,·,42*,14,-8%
CCSc1nc(=S)cc(C)[nH]1,?,·,?,-11,-2,·
SMILES,Pf growth 48h,Marburg entry inh,Pf growth 96h,Shiga toxin inh,Cycloheximide cs,LASV entry inh
CSCCC(NS(=O)(=O)c1ccccc1F)C(=O)NCc1ccncc1 (centres undefined),-14%,-12%[46.1 µM],15%,·,·,-1%
COc1ccc2oc(=Nc3cccc(F)c3)c(C(N)=O)cc2c1,4%,?,11%,73*,34*,?
CC(C)(C)c1cc(C2=CSC3=NCCN23)cc(C(C)(C)C)c1O,?,·,4.7µM*,·,-4,·
NC(=O)c1ccc(NCC2CCCO2)c([N+](=O)[O-])c1 (centres undefined),28%,15%[46.1 µM],-2%,10,26,14%
Cc1ccc(C2(C(=O)N3CCC(n4nc(-c5ccccc5)oc4=O)CC3)CC2)cc1,?,·,-1%,33,12,·
Cc1[nH]n(-c2ccccc2)c(=O)c1/C=N/N1C(=O)c2cccc3cccc(c23)C1=O,9%,?,23%,14,-1,-22%
Cc1cc(NC(=O)COc2coc(CN3CCN(c4ccccc4)CC3)cc2=O)no1,?,?,?,·,·,3%
O=C(O)c1ccc(Cl)c(S(=O)(=O)N(Cc2ccccc2)c2ccccc2Cl)c1,-15%,·,7%,12,-3,·
O=C(OCc1nnc(-c2ccccc2)o1)c1cc(=O)c2ccccc2o1,-8%,8%,86%,36,26*,?
CN(C)CCNC(=O)/C(=C/c1ccc(-c2ccc(Cl)cc2)o1)NC(=O)c1ccccc1,13µM*,12µM*,29%,-17,-13,?
CCCNCCC(c1ccco1)c1ccccc1OC (centres undefined),-35%,?,23%,17,7,?
OCCCN1CCN(CCCOc2ccccc2-c2ccccc2)CC1,?,-16%,10µM*,-10,-5,-16%
CCc1ccc(NC(=O)[C@@H](NC(=O)[C@@H]2Cc3ccccc3CN2)C(C)CC)cc1 (some centres undefined),7.4µM*,·,?,20,16*,·
O=S(=O)(Nc1cc(Br)cc2cccnc12)c1cccc2ccccc12,·,·,·,-4,6,·
O=C(CSc1nnc(COc2ccc(Cl)cc2)o1)NC1CC2CCC1C2 (centres undefined),15%,?,-26%,21,8,?
O=C(/C=C/c1ccc(Cl)cc1)N1CCOCC1,36%,·,11%,54*,35*,·
CCn1c2ccccc2c2cc(NC(=O)C3CCN(S(=O)(=O)c4cccs4)CC3)ccc21,·,1%,12%,5,-3,-23%
CCCCCCCCNC(=O)CC(NS(=O)(=O)c1ccc(NC(C)=O)cc1)C(C)C (centres undefined),?,8%,·,16,-2,2.1µM*
CO/N=C/NC(=O)Cc1cn(-c2ncc(C(F)(F)F)cc2Cl)c2ccccc12,·,?,-32%,-5,1,?
CC(C)c1csc(CN2CCC(N3CCC(C(=O)N4CCOCC4)CC3)CC2)n1,-8%,13%[46.1 µM],-2%,17,1,2%
